GPR151 ag: activators of human GPR151, primary screen, cell-based, PathHunter beta-arrestin, luminescence; PathHunter beta-arrestin GPR151 cells; activation, % at 11.2 µM; hit rate 1% among 650,000; G-protein coupled receptor 151 (Homo sapiens), Q8TDV0; in the data active = activation above about 4.9%
MITF inh: MITF inhibitors, primary screen, biochemical, AlphaScreen, human; AlphaScreen MITF homodimerization, bead proximity signal; AID 1259374, 2018; Microphthalmia-associated transcription factor (Homo sapiens), O75030; inhibition, % at 2.6 µM; hit rate 0.91% among 650,000; in the data active = inhibition above about 50%
Target sequence (O75030 whole entry, looked up): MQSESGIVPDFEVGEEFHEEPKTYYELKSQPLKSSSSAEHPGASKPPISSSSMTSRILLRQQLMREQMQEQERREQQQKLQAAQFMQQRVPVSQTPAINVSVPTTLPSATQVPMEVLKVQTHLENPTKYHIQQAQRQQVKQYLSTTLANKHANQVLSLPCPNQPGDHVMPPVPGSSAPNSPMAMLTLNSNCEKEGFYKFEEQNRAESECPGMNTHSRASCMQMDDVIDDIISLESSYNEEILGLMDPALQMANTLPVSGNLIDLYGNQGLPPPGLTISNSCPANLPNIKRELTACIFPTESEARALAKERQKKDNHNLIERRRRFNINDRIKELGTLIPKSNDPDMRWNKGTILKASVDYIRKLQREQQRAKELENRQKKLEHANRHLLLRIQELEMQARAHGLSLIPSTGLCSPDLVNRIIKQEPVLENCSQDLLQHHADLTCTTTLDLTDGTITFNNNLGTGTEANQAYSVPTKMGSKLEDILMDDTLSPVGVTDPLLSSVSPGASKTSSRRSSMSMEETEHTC
TEAD-YAP block: TEAD-YAP interaction inhibition, primary screen, TEAD-YAP interaction inhibitor project, luminescence, HEK-TIYL cells; TEAD-Gal4/YAP UAS-luciferase luminescence; hit rate 1.4% among 640,000; inhibition, % at 9.12 µM; in the data active = inhibition above about 32%
FBW7 act: FBW7 E3 ligase activators, primary screen, biochemical, AlphaScreen, human; F-box/WD repeat-containing protein 7 (Homo sapiens), Q969H0; normalized activity (activation), % at 26.1 µM; hit rate 0.13% among 650,000; AlphaScreen FBW7–phospho-cyclin E peptide binding, activator screen; in the data active = normalized activity above about 1.9%;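 note: purified mutant Fbw7 with reduced substrate affinity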
GPR151 conf act: GPR151 activators, triplicate retest, confirmation, cell-based, PathHunter beta-arrestin, luminescence. 6,700 tested, under 10 active. activation, % at 11.2 µM. GPR151 PathHunter beta-arrestin cells, 90 min; % of EA-reagent control over plate median. shares compounds with GPR151 ag;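 active = mean percent activation across replicates above the confirmation screen cutoff of 4.91%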
GPR119 counter: GPR119 activators in beta-arrestin cells, counter-screen for GPR151 activator project, cell-based, PathHunter beta-arrestin, luminescence, triplicate; shares compounds with GPR151 ag; 90 min; 0 = compound-well median, 100 = enzyme-acceptor control; activation, % at 11.2 µM; hit rate 0.3% among 6,700;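 active = mean percent activation in the counterscreen above 29.09%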;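 note: counterscreen on off-target GPR119 to flag nonselective hits from the GPR151 activator screen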
Hits are given with their value; – = inactive; · = not tested or not shown; ! = a repeat was not active. In the library only some 3.4% were active in any assay of this set; here they are far more common.

SMILES | GPR151 ag | MITF inh | TEAD-YAP block | FBW7 act | GPR151 conf act | GPR119 counter
O=C1C=C(N2CCCCC2)C(=O)N1c1ccc(Br)cc1 | – | – | – | – | · | ·
COc1ccc2[nH]c3ccc([N+](=O)[O-])cc3c(=O)c2c1 | 5.7 | – | – | – | – | –
CC(=O)Nc1ccc(Nc2nc(Nc3nccc4ccccc34)ncc2C)cc1 | – | – | – | – | · | ·
O=C(CSc1ccccc1)Nc1cc(Cl)ccc1O | – | – | – | – | · | ·
O=C(NCc1ccco1)C1CC(=O)N(c2ccc(F)cc2)C1 (stereo not drawn) | – | – | – | – | · | ·
CCOC(=O)C(C)(N)Cc1ccc(O)c(O)c1 (stereo not drawn) | – | – | – | – | · | ·
COc1cc(C(=O)Nc2cccc(-c3nc4ncccc4o3)c2)ccc1OCc1ccc(Cl)cc1 | – | – | – | – | · | ·
CCOC(=O)c1ccccc1NC(=O)C(C)N(c1ccc(Cl)cc1)S(C)(=O)=O (stereo not drawn) | – | – | – | – | · | ·
CCC(=O)Nc1ccc(C2=NNC(=Nc3ccc(C)cc3)SC2)cc1 | – | – | – | – | · | ·
COc1ccc2oc(=O)c(-c3csc(N/N=C/c4ccccc4O)n3)cc2c1 | – | – | – | – | · | ·
CC(C)CCN1CCNC(=O)C1CC(=O)NCC1(c2ccccc2)CCOCC1 (stereo not drawn) | 6.1 | – | – | – | – | –
CN(Cc1nnc(-c2ccccc2)o1)Cc1cc(-c2ncccn2)ccc1O | 11 | – | – | – | – | –
CCC(C)NC(=O)CN(c1cccc(C(F)(F)F)c1)S(=O)(=O)c1ccccc1 (stereo not drawn) | 10.0 | – | – | – | – | –
CCC(C)(C)NS(=O)(=O)c1cc(Br)cnc1N | 6.0 | – | – | – | – | –
CC(C)CC(=O)N1CCC(n2nnc3ccccc3c2=O)CC1 | 6.0 | – | – | – | – | –
Cc1ccc(-c2nc(C=Nc3cc(Cl)ccc3C)c(O)o2)cc1 | – | – | – | – | · | ·
Cc1cncc2cccc(NC3CCCN(C(=O)c4cccc(Br)c4)C3)c12 (stereo not drawn) | – | – | – | – | · | ·
CC(NS(=O)(=O)c1cc(Cl)ccc1Cl)C(=O)Nc1cccc([N+](=O)[O-])c1 (stereo not drawn) | 7.7 | – | – | – | – | –
Cc1nn(CC(=O)NCC#N)c(C)c1[N+](=O)[O-] | 5.0 | – | – | – | – | –
CCOC(=O)N1CCN(S(=O)(=O)c2ccc(C(=O)Nc3ccc4nc(C)sc4c3)cc2)CC1 | – | – | – | – | · | ·
Cc1cc(Nc2ccc(Oc3ccccc3)cc2)nc(NCCCN2CCCC2=O)n1 | 6.8 | – | – | – | – | –
COc1cc(CN2CCCC2)c([N+](=O)[O-])cc1OC | – | – | – | – | · | ·
CCOc1ccc(NSc2ccccc2[N+](=O)[O-])cc1 | – | – | – | – | · | ·
CC1CN(c2c3c(c(C#N)c4nc5ccccc5n24)CCC3)CC(C)O1 (stereo not drawn) | – | – | – | – | · | ·
O=C1C2C3CCC(C3)C2C(=O)N1c1ccc(OS(=O)(=O)c2ccccc2)cc1 (stereo not drawn) | 7.6 | – | – | – | – | –
SMILES | GPR151 ag | MITF inh | TEAD-YAP block | FBW7 act | GPR151 conf act | GPR119 counter
COc1ccccc1NC(=S)NCCN1CCOCC1 | – | – | – | – | · | ·
CC(=O)c1cccc(NC(=O)C(C)NS(=O)(=O)c2ccc(F)cc2)c1 (stereo not drawn) | 6.3 | – | – | – | – | –
O=C(CCC1CCCCC1)NC1(C(F)(F)F)NC(=O)N(Cc2cccnc2)C1=O (stereo not drawn) | – | – | – | – | · | ·
COc1cc(N)cc2sc(NC(C)=O)nc12 | – | – | – | – | · | ·
O=C(NC1CC1)C1CCC(=O)N1C1CCCCC1 (stereo not drawn) | 8.5 | – | – | – | – | –
CCn1cc(Br)c(C(=O)Nc2cccc(SC)c2)n1 | 6.4 | – | – | – | – | –
O=C1CCCN1CCn1cnc2c(Nc3ccc(N4CCOCC4)cc3)nc(Nc3ccc(-n4ccnc4)cc3)nc21 | 5.9 | – | – | – | – | –
COc1ccc(S(=O)(=O)Oc2ccc(C=C3C(=O)NC(=O)NC3=O)cc2)cc1 | 5.3 | – | – | – | – | –
COc1cc2c(cc1OC)C(COc1ccc(F)cc1)N(C(=O)C1CC1)CC2 (stereo not drawn) | – | – | – | – | · | ·
NNC(=O)c1sc(-c2ccccc2)cc1N | – | – | – | – | · | ·
FC(F)(F)c1ccc(Cn2cnc3c(NC4CC4)nc(-c4ccc(N5CCOCC5)nc4)nc32)cc1 | 8.0 | – | – | – | – | –
CCC1=Nc2cc(C(=O)NC)ccc2Sc2ccccc21 | – | – | – | – | · | ·
COc1ccc(NC(=O)CC(C)S(=O)(=O)c2ccc3c(c2)OCC(=O)N3)cc1OC (stereo not drawn) | 9.6 | – | – | – | – | –
CC(C)(C)n1ncc2c(=O)n(Cc3ccccc3)cnc21 | – | – | – | – | · | ·
C/C(=C\c1ccccc1)CN1CCC(C(=O)NC(C)C)CC1 | 5.1 | – | – | – | – | –
CCOC(=O)c1c(-c2ccc(C)cc2)csc1NC(=O)CC | 5.1 | – | – | – | – | –
COC(=O)c1ccccc1NC(=O)Nc1ccc(Br)cc1Cl | 5.9 | – | – | – | – | –
COC(=O)c1cccc(NC(=O)c2cccc(Br)c2)c1C | 15 | – | – | – | – | –
Cc1cccc(CC(Cc2nc3ccccc3[nH]2)c2nc3ccccc3[nH]2)c1 (stereo not drawn) | 5.6 | – | – | – | – | –
CC(=O)Nc1nonc1-c1nc2ccccc2n1Cc1ccc(C)cc1 | – | – | – | – | · | ·
O=C(Nc1cccc(-c2nnc(-c3ccco3)o2)c1)c1ccccc1[N+](=O)[O-] | – | – | – | – | · | ·
COCCOC(=O)c1c(N)sc(C(N)=O)c1C | 8.5 | – | – | – | – | –
c1ccc2c(c1)OCC(c1nc3ncc(-c4ccncc4)cc3[nH]1)O2 (stereo not drawn) | – | – | – | – | · | ·
Cc1cccc(OCCCCN2CCNCC2)c1 | – | – | – | – | · | ·
CNC(=O)C(=O)NCCN1CCN(Cc2ccc(Br)cc2)CC1 | 7.8 | – | – | – | – | –
CSc1nsc(SC)c1C(=O)N1CCN(S(=O)(=O)c2ccc(C)cc2)C1C (stereo not drawn) | 5.0 | – | – | – | – | –
COc1cccc(NC(=O)CCN2CC(C)CC(C)C2)c1 (stereo not drawn) | – | – | – | – | · | ·
